# Data: PubChem BioAssay (NCATS)
# Where “and” joins values, the source holds several entries; their conditions need not be identical. Equal entries are not always repeated. Records with an inconclusive call do not appear. A call without a number means that no potency is given here. Some compounds were tested as several samples or in several runs, with calls that do not always agree. Calls of active or inactive are those of the source. Unless noted, calls come from the whole dose curve; as a rule, active = well fitted curve in the direction sought with a large enough effect; inconclusive = small, poorly fitted or top-dose-only effect, or another doubt; inactive = no such curve, though single readings can be large; an effect the other way counts as inactive or inconclusive.
# Assays:
# [1] = target: Beta-2 adrenergic receptor (Homo sapiens) (UniProt P07550); assay: qHTS validation assay of beta-arrestin-biased ligands of beta2-adrenergic receptor (AID 485366)
# Procedure, shortened: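 Tango cells (recombinant beta2-AR with recombinant beta-arrestin; recruitment releases tTA driving luciferase) were treated with compounds titrated up to 46 microM for 18 hr at 37 degrees C. Luminescence gave %Activity, and concentration-response curves were curve-classified.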
# [2] = Quantitative high throughput screen for delayed death inhibitors of the malarial parasite plastid, 96 hour incubation (AID 488745);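 note: luciferase-expressing P. falciparum in erythrocytes at 2% hematocrit and 0.1% parasitemia; series mostly up to about 29 µM; nearly all actives have a fitted effect of over 70% in size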
# Procedure, shortened: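 Growth of reporter-bearing P. falciparum in red cells is measured after 96 h with compound, covering two erythrocytic cycles. Luminescence from the integrated luciferase serves as the growth signal.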
# [3] = Quantitative high throughput screen for delayed death inhibitors of the malarial parasite plastid, 48 hour incubation (AID 488752); note: nearly all actives have a fitted effect of over 65% in size
# Procedure, shortened: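 One parasite generation (48 h, 37 C, 5% CO2) of luciferase-reporter P. falciparum in erythrocytes is run with test compound; decreased luminescence indicates inhibited growth.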
# [4] = target: Thioredoxin reductase 1, cytoplasmic (Rattus norvegicus) (UniProt O89049); assay: qHTS Assay for Substrates of Mammalian Selenoprotein Thioredoxin Reductase 1 (TrxR1) (AID 488772);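 note: NADPH fluorescence in the first read after selenite addition and not the 8 min delta; series mostly up to about 57 µM; a drop in NADPH fluorescence below the no-compound background marks a TrxR1 substrate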
# Procedure, shortened: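 Quantitative HTS in Tris-HCl buffer at pH 7.5 with EDTA and Tween-20, using rat TrxR1, 400 uM NADPH and 400 uM selenite (final). A fall in initial NADPH fluorescence relative to background marked substrate behaviour.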
# [5] = target: Thioredoxin reductase 1, cytoplasmic (Rattus norvegicus) (UniProt O89049); assay: qHTS Assay for Inhibitors of Mammalian Selenoprotein Thioredoxin Reductase 1 (TrxR1) (AID 488773); conditions: Potency: inhibition; note: nearly all actives have a fitted effect of over 40% in size; note: potency is the fitted concentration of half-maximal effect
# Procedure, shortened: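 Steps: enzyme (90 nM) plus NADPH (400 uM final), 5 min at ~22 deg C; compound added, 15 min; selenite (400 uM final) added; fluorescence followed for 8 min. Concentration-response curves derived from the normalized delta values.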
# [6] = target: Flap endonuclease 1 (Homo sapiens) (UniProt P39748); assay: qHTS Validation Assay for the Inhibitors of Human Flap endonuclease 1 (FEN1) (AID 488816); note: potency is the fitted concentration of half-maximal effect
# Procedure, shortened: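 FEN1, dispensed as a 10 nM reagent, was preincubated with pin-transferred compounds for 15 min at room temperature before substrate was added (50 nM final). Plates were read at 0 and 15 min, and a four-parameter Hill equation was fitted to the concentration-response data.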
# [7] = target: M-phase phosphoprotein 8 (Homo sapiens) (UniProt Q99549); assay: qHTS Validation Assay for Inhibitors for MPP8 Chromodomain Interactions with Methylated Histone Tails (AID 488949); note: nearly all actives have a fitted effect of over 55% in size; note: potency is the fitted concentration of half-maximal effect
# Procedure, shortened: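 50 nM MPP8 + 50 nM b-H3K9me3 peptide, PBS pH 7.4/0.01% Tween-20, 30 min RT; + cpd 30 min RT; + AlphaScreen donor/Ni-chelate acceptor beads 10 ug/mL final, 30 min dark; luminescence read.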
# [8] = target: Chromobox protein homolog 1 (Homo sapiens) (UniProt P83916); assay: qHTS Validation Assay for Inhibitors of HP1-beta Chromodomain Interactions with Methylated Histone Tails (AID 488953); note: nearly all actives have a fitted effect of over 50% in size; note: potency is the fitted concentration of half-maximal effect
# Procedure, shortened: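 Measured as loss of AlphaScreen luminescence from streptavidin donor and nickel acceptor beads (10 ug/mL final) bridging HP1-beta and biotin-H3(1-18)K9me3, each 50 nM. Compounds met the preassembled complex for 30 min at RT.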
# [9] = target: Methanococcus maripaludis chaperonin (MmCpn) (UniProt Q6LX38); assay: High-Throughput Screening for Modulators of Cytosolic Chaperonin Activity: MmCpn Primary Screen (AID 488978);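 note: 50 nM MmCpn enzyme hydrolysing 30 µM ATP at 37 °C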
# Procedure, shortened: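 Steps: chaperonin 50 nM final; add compound, 5 min RT; start with ATP, 30 uM final; hold 10 min at 37C; add ADP Transcreener HTRF reagent, 5 min; read ex 320, em 590 and 665 nm.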
# [10] = target: Transient receptor potential cation channel subfamily V member 1 (Homo sapiens) (UniProt Q8NER1); assay: HTS Assay for Compounds that Act as Enhancers of the Vanilloid Receptor 1 (AID 488979)
# Procedure, shortened: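 TRPV1-expressing cells loaded with Fluo-8 calcium dye; compounds added and calcium influx read kinetically for 3 min (agonist phase), then capsaicin at EC20 added and read 2 min more for enhancement. Fluorescence ex 480/em 520 nm.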
# [11] = target: Thyrotropin receptor (Homo sapiens) (UniProt P16473); assay: qHTS Assay for Antagonists of the Thyroid Stimulating Hormone Receptor (AID 488980); note: series mostly up to about 58 µM
# Procedure, shortened: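 Readout is cAMP by HTRF competition between cellular cAMP and cAMP-d2 for a cryptate-labelled antibody. Antagonism was assessed in TSHR-transfected HEK293 cells stimulated with 4 nM TSH (EC80, final) in the presence of RO 20-1724.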
# [12] = target: D(1A) dopamine receptor (Homo sapiens) (UniProt P21728); assay: HTS Assay for Allosteric Agonists of the Human D1 Dopamine Receptor: Primary Screen for Agonists (AID 488981)
# Procedure, shortened: (§1)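 Tetracycline-induced HEK293 T-REx cells force-coupled to calcium signalling were incubated overnight at 30 C and dye-loaded at room temperature. Calcium flux over 180 s after compound addition flagged agonists; a further 180 s read after EC20 dopamine flagged potentiators.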
# [13] = target: D(1A) dopamine receptor (Homo sapiens) (UniProt P21728); assay: HTS Assay for Allosteric Agonists of the Human D1 Dopamine Receptor: Primary Screen for Potentiators (AID 488982); note: potency is the fitted concentration of half-maximal effect
# Procedure, shortened: as §1
# [14] = target: D(1A) dopamine receptor (Homo sapiens) (UniProt P21728); assay: HTS Assay for Allosteric Agonists of the Human D1 Dopamine Receptor: Primary Screen for Antagonists (AID 488983);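 note: calcium flux response to an EC80 dopamine challenge measured with no-wash dye; nearly all actives have a fitted effect of over 65% in size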
# Procedure, shortened: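 Screening of inducible HEK293 T-REx D1 cells: compound first, EC80 dopamine 180 s later, each phase read kinetically for calcium over 180 s.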
# [15] = Validation screen for small molecules that induce genotoxicity in human embryonic kidney (HEK293T) cells expressing luciferase-tagged ELG1 (AID 493106)
# Procedure, shortened: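 Reporter-gene quantitative HTS in HEK293T cells carrying luciferase-tagged ELG1, whose level climbs under genotoxic stress. Compound exposure lasts 16 hr at 37 °C before luciferase detection.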
# [16] = target: ATPase family AAA domain-containing protein 5 (Homo sapiens) (UniProt Q96QE3); assay: Validation screen for small molecules that inhibit ELG1-dependent DNA repair in human embryonic kidney (HEK293T) cells expressing luciferase-tagged ELG1 (AID 493107);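 note: cells co-treated with the DNA-damaging agent 5-fluorouridine alongside compound; series mostly up to about 46 µM; inhibitors lower the ELG1-luciferase luminescence signal; nearly all actives have a fitted effect of over 70% in size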
# Procedure, shortened: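 Quantitative HTS in HEK293T cells carrying luciferase-tagged ELG1, stimulated with 5-fluorouridine alongside compound for 16 hr. Loss of luciferase signal marks inhibition of ELG1 response.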
# [17] = target: Thyrotropin-releasing hormone receptor (Homo sapiens) (UniProt P34981); assay: qHTS for Small Molecule Agonists and Allosteric Enhancers of Human TRH Receptor: Validation Screen for Agonists (AID 493127;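 active = calcium activation more than 3 SD above the typical response in the agonist read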;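 note: intracellular calcium rise by fluo-8 fluorescence before TRH EC20 addition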); conditions: TRH receptor agonist cell assay; at 2 µM; stronger effect = higher value
# Procedure, shortened: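 Gq-coupled calcium mobilization in TRHR cells after compound addition, monitored kinetically with fluo-8 dye on an FDSS reader.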
# [18] = target: Tyrosyl-DNA phosphodiesterase 1 (Homo sapiens) (UniProt Q9NUW8); assay: Confirmation Assay for Inhibitors of Tyrosyl-DNA Phosphodiesterase (TDP1) (AID 489007); conditions: recombinant human TDP1 enzymatic activity, dose-response; note: potency is the fitted concentration of half-maximal effect; nearly all actives have a fitted effect of over 40% in size
# Procedure, shortened: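 Confirmation of primary-screen follow-ups in a qHTS format. Substrate cleavage by Tdp1 (1 nM) of a 3'-phosphotyrosine-FITC, 5'-biotin oligo (15 nM) was monitored as decreased AlphaScreen signal after a 5 min room-temperature reaction.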
# [19] = target: ATP-dependent 6-phosphofructokinase (Trypanosoma brucei brucei) (UniProt O15648); assay: qHTS Validation Assay to Find Inhibitors of T. brucei phosphofructokinase (AID 485368)
# Procedure, shortened: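 Compounds (up to 57 uM, titration series) were pinned into substrate buffer, then 1.25 nM PFK added; after 45 min at room temperature, ADP product was quantified by ADP-Glo luminescence and concentration-response curves fitted.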
# Chromobox protein homolog 1 (Homo sapiens), sequence (P83916 whole entry, looked up): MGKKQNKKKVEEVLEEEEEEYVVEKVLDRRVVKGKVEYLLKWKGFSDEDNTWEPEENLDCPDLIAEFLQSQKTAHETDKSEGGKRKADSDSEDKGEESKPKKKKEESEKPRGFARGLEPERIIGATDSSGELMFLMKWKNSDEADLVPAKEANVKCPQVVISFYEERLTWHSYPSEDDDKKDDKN
# Thioredoxin reductase 1, cytoplasmic (Rattus norvegicus), sequence (O89049 whole entry, looked up): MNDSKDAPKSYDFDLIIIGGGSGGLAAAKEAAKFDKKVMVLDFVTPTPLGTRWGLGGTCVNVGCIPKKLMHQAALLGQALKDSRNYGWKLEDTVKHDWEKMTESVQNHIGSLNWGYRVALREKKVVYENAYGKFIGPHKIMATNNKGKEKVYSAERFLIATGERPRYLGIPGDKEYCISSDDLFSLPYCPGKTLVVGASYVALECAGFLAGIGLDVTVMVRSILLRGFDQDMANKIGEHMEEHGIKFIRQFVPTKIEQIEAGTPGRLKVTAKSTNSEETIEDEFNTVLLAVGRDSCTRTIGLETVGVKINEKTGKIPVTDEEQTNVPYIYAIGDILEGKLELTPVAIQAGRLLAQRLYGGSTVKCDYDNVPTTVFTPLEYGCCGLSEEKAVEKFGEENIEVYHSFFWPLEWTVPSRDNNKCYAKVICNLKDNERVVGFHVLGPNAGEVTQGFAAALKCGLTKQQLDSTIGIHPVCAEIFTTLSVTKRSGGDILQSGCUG
# Transient receptor potential cation channel subfamily V member 1 (Homo sapiens), sequence (Q8NER1 whole entry, looked up): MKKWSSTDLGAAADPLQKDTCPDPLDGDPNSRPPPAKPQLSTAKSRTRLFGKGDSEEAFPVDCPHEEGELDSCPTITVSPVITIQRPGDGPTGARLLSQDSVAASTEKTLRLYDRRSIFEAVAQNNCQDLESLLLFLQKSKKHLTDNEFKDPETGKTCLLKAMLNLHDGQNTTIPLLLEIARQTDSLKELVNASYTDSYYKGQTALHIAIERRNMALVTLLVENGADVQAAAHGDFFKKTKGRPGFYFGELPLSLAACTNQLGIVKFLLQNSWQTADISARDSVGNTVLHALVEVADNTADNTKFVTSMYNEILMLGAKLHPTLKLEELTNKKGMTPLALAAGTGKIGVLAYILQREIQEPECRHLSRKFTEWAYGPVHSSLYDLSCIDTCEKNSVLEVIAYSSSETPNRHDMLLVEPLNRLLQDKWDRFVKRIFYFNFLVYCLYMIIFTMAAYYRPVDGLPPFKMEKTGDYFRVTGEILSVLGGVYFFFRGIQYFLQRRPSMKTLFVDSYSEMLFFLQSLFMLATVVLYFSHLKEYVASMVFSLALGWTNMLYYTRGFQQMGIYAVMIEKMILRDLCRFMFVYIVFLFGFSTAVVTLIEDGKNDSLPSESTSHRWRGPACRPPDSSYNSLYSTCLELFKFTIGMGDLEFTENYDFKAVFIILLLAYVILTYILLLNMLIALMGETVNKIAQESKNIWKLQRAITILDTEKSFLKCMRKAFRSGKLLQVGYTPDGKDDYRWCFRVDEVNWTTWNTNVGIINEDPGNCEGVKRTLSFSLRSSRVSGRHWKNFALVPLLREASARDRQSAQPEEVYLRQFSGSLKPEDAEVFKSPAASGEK
# ATPase family AAA domain-containing protein 5 (Homo sapiens), sequence (Q96QE3 whole entry, looked up, the tested form may be a part): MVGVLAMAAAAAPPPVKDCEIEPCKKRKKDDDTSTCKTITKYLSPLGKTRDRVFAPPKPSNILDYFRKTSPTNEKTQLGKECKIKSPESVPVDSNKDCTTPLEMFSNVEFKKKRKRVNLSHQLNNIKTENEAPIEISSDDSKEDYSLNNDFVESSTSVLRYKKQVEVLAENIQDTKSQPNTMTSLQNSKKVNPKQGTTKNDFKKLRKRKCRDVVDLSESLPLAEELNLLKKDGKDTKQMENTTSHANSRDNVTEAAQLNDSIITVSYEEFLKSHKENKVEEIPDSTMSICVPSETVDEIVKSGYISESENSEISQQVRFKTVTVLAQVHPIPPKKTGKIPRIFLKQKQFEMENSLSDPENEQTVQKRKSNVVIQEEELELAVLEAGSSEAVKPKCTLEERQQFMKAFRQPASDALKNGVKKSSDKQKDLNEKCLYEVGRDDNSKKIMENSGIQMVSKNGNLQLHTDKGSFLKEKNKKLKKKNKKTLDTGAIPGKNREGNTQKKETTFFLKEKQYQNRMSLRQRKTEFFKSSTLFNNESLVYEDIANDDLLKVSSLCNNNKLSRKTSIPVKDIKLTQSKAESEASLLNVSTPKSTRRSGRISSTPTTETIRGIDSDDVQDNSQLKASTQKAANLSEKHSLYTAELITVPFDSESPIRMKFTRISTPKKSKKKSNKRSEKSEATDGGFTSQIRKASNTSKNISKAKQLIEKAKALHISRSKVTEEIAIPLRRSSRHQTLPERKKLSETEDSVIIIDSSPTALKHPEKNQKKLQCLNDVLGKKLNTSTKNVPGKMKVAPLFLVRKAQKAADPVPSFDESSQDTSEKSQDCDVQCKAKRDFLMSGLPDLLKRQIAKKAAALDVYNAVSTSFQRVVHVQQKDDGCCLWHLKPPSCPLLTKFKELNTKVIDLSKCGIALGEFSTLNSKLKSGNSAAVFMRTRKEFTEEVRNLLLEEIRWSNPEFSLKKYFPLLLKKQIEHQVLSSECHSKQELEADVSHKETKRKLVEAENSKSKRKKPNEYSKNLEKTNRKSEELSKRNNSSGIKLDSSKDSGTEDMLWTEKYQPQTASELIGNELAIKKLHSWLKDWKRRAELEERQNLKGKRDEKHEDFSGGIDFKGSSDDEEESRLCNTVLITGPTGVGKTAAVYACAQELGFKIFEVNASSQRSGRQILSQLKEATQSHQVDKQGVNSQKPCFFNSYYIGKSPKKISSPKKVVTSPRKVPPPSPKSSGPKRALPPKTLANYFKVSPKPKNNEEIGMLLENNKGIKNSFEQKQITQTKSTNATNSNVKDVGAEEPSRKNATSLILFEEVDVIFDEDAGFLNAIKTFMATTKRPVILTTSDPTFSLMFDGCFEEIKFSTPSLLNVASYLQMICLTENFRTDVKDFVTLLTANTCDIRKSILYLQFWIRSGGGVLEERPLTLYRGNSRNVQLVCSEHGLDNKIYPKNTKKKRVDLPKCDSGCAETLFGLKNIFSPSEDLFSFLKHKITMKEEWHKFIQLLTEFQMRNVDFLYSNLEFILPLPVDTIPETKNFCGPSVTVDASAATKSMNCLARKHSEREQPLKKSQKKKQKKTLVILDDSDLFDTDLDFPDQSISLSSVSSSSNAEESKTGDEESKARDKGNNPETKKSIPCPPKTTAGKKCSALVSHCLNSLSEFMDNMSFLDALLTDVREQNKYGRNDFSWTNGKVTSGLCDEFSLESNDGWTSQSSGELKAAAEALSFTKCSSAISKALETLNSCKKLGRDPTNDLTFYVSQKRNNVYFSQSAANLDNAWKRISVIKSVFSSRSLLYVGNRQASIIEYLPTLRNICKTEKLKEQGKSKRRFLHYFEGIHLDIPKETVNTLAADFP
# D(1A) dopamine receptor (Homo sapiens), sequence (P21728 whole entry, looked up): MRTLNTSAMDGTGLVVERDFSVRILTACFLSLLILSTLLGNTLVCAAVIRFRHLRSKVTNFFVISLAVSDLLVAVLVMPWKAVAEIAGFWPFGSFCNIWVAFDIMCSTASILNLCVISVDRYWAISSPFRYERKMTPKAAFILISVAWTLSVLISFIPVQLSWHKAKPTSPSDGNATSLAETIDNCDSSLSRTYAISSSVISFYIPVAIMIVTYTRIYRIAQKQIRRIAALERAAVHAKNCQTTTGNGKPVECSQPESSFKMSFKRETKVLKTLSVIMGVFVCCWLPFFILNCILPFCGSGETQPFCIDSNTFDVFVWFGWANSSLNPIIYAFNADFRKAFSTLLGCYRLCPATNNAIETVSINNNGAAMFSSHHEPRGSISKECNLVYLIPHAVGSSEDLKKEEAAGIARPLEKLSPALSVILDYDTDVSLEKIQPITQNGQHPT
# Thyrotropin receptor (Homo sapiens), sequence (P16473 whole entry, looked up): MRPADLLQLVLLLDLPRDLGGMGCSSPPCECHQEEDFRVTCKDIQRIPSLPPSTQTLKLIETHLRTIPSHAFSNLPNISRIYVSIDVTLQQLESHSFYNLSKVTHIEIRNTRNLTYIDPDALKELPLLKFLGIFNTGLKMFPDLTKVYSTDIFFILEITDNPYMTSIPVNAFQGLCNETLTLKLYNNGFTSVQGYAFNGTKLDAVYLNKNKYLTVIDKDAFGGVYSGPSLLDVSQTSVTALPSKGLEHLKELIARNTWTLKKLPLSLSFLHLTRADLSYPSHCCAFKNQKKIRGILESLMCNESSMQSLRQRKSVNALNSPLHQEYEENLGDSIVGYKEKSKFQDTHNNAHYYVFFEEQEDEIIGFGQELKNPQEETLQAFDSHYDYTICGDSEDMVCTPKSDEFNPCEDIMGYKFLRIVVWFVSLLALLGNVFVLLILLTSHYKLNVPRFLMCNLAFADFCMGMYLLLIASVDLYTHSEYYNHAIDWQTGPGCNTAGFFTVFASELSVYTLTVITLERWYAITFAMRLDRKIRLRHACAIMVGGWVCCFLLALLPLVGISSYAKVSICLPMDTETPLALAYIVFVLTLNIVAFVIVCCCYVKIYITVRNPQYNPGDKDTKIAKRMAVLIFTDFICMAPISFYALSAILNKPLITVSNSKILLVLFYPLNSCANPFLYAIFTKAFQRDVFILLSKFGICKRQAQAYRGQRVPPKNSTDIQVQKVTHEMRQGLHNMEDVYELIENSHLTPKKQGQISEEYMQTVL
# Thyrotropin-releasing hormone receptor (Homo sapiens), sequence (P34981 whole entry, looked up): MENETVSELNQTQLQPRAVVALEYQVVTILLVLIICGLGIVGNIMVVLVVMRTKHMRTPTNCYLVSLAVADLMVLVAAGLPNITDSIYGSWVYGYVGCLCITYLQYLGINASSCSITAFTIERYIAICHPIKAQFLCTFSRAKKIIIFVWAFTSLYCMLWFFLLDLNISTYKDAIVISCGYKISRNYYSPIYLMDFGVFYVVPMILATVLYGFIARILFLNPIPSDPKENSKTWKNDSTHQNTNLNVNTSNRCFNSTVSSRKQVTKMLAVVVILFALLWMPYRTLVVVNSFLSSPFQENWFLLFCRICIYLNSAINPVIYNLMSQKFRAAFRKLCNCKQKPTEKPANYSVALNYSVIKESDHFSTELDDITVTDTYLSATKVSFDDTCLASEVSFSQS
Compound,outcome [1],Potency [2],Potency [3],outcome [4],Potency [5],Potency [6],Potency [7],Potency [8],outcome [9],outcome [10],outcome [11],Potency [12],Potency [13],Potency [14],Potency [15],Potency [16],activation [17],Potency [18],Potency [19]
CN(C)C(=O)/N=N/C(=O)N(C)C,inactive,inactive,inactive,inactive,inactive,inactive,31.6 µM (active) and inactive,20 µM (active),inactive,inactive,inactive,inactive,inactive,inactive,inactive,inactive,0.75% (inactive),,
CC(=O)O[C@H]1CC2(C)[C@@H](C[C@@H](O)[C@H]3[C@@]4(C)CC[C@@H](O)[C@@H](C)[C@@H]4CC[C@@]32C)C1=C(CCC=C(C)C)C(=O)O (stereo not given in full),inactive,inactive,inactive,inactive,inactive,inactive,inactive,inactive,inactive,inactive,inactive,inactive,inactive,,inactive,,,,
NC(=O)CNCCC(c1ccccc1)c1ccccc1,inactive,inactive,inactive,inactive,inactive,inactive,inactive,inactive,inactive,inactive,inactive,inactive,inactive,inactive,inactive,inactive,1.81% (inactive),,
Cc1nc(N=Nc2ccc(S(=O)(=O)O)cc2S(=O)(=O)O)c(COP(=O)(O)O)c(C=O)c1O,inactive,inactive,inactive,inactive,inactive,inactive,inactive,inactive,inactive,inactive,,inactive,inactive,inactive,inactive,,0.938% (inactive),7.08 µM (active),
CCCn1c(=O)c2c(ncn2C)n(CCC)c1=O,inactive,inactive,inactive,inactive,inactive,inactive,inactive,inactive,inactive,inactive,inactive,,,inactive,,inactive,,,
O=C(O)c1cc(=O)cc(C(=O)O)[nH]1,inactive,inactive,inactive,inactive,inactive,inactive,inactive,inactive,inactive,inactive,,inactive,inactive,inactive,inactive,inactive,0.75% (inactive),,
CCCCCCCCCCC/C=C\C(C)(C)/C=C\CCCC(=O)O,inactive,inactive,inactive,inactive,inactive,inactive,inactive,inactive,inactive,inactive,inactive,inactive,,inactive,inactive,inactive,0.562% (inactive),,
CC(C)[C@@H]1CC[C@@H](C)C[C@@H]1P(=O)(c1ccccc1)c1ccccc1,inactive,,,inactive,,inactive,,inactive,inactive,,,inactive,inactive,,inactive,inactive,,,inactive
CC(N)(Cc1ccc(O)c(O)c1)C(=O)O (stereo not given),inactive,inactive,inactive,inactive,2.99 µM (active),2.38 µM (active),79.4 µM (active) and 2.38 µM (active),5.32 µM (active),inactive,inactive,,inactive,,inactive,inactive,,0% (inactive),,
CC(=O)SC1CC2=CC(=O)CC[C@]2(C)C2CC[C@@]3(C)C(CC[C@@]34CCC(=O)O4)C12 (stereo not given in full),inactive,,,inactive,,inactive,inactive,inactive,inactive,,,inactive,inactive,inactive,inactive,,,,inactive
O=C(O)C1CCCNC1 (stereo not given),inactive,inactive,inactive,inactive,inactive,inactive,inactive,inactive,inactive,inactive,inactive,inactive,2.31 µM (active),inactive,,inactive,0.625% (inactive),,
COc1cc(CC(=O)O)ccc1O,inactive,inactive,inactive,inactive,inactive,inactive,inactive,0.006 µM (active),inactive,inactive,,inactive,inactive,inactive,,,,,
O=c1ccn([C@@H]2O[C@H](COP(=O)(O)OP(=O)(O)O)[C@@H](O)[C@H]2O)c(=O)[nH]1,inactive,inactive,inactive,inactive,inactive,inactive,inactive,inactive,inactive,inactive,inactive,inactive,,inactive,inactive,,,,
O=[N+]([O-])c1cccc2c(Br)[nH]nc12,inactive,inactive,inactive,inactive,inactive,inactive,inactive,inactive,inactive,inactive,inactive,inactive,inactive,inactive,inactive,inactive,-3.31% (inactive),,
NC(Cc1cccc(-c2ccccc2CP(=O)(O)O)c1)C(=O)O (stereo not given),inactive,inactive,inactive,inactive,inactive,inactive,inactive,inactive,inactive,inactive,inactive,inactive,,inactive,inactive,inactive,1.31% (inactive),,
COc1cc(N)c(Cl)cc1C(=O)OCCN1CCCCC1,inactive,inactive,inactive,inactive,inactive,inactive,inactive,0.006 µM (active),inactive,inactive,inactive,inactive,inactive,inactive,,,-2.44% (inactive),,
